High-throughput results as filed in PubChem.
GSTO1 inh: blocks human GSTO1 in RBBP9 counter-screen; P78417; recombinant GSTO1, activity-based probe fluorescence polarization; inhibition, % at 5.96 µM; 300,000 compounds, 1.1% hits; AID 1974;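 active = inhibition above the campaign mean inhibition plus 3 SD, cut at about 35% in these data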;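 note: 0% = GSTO1-1 with DMSO and 100% = wells lacking GSTO1-1 enzyme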
Fam108B inh: counter-screen for RBBP9 inhibitors: inhibitors of mouse Fam108B; recombinant Fam108B, FP-Rh probe fluorescence polarization; AID 1947; 300,000 compounds, 0.33% hits; inhibition, % at 9.51 µM;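 active = inhibition above the screen mean inhibition plus 3 SD, computed separately per campaign, cut at about 18% in these data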;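 note: inhibitors lower polarization as less probe binds the enzyme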
pPAFAH FP inh: inhibitors of human plasma PAF acetylhydrolase (pPAFAH) | 330,000 compounds, 1.5% hits | recombinant pPAFAH, FP-rhodamine probe fluorescence polarization | Q13093 | inhibition, % at 3.39 µM;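 active = inhibition above the mean inhibition across the screen plus 3 SD, cut at about 25% in these data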;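 note: inhibitors block binding of the rhodamine activity-based probe so polarization drops; 0% = enzyme with DMSO and 100% = wells lacking pPAFAH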
PME-1 inh: PME-1 (human) inhibition | recombinant PME-1, FP-Rh probe fluorescence polarization | inhibition, % at 5.9 µM | 320,000 compounds, 0.53% hits | Q9Y570;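 active = inhibition above the campaign mean of all compounds plus 3 SD, cut at about 26% in these data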;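 note: competitive labeling of PME-1 active site by serine hydrolase directed probe; 0% = PME-1 with DMSO and 100% = wells lacking PME-1 enzyme; inhibitors block probe labeling so polarization falls and inhibition rises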
Target sequence (Q9Y570 whole entry, looked up): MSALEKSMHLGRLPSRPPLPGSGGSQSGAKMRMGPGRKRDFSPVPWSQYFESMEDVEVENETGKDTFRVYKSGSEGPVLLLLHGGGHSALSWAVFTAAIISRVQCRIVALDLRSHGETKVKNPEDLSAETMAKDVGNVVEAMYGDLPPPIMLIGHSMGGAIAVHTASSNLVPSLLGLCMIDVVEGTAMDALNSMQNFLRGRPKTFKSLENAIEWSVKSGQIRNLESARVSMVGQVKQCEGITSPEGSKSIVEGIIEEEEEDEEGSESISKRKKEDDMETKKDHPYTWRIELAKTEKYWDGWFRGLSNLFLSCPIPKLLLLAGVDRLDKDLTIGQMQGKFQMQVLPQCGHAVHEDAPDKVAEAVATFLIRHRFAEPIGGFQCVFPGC
PAD4 FP inh: inhibitors of human PAD4; recombinant PAD4, RCA probe fluorescence polarization; inhibition, % at 6.36 µM; 330,000 compounds, 0.41% hits; AID 485272;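 active = percent inhibition above a cutoff equal to the mean of all tested compounds plus 3 SD, cut at about 15% in these data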;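 note: 0% = PAD4 with RCA probe and DMSO and 100% = probe without PAD4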
GSTO1 confirm: GSTO1 (human) inhibition, confirmation; recombinant GSTO1, probe fluorescence polarization; inhibition, % at 5.96 µM; shares compounds with GSTO1 inh; 2,400 compounds, 54% hits;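 active = inhibition above the primary screen's cutoff, its mean inhibition plus 3 SD, cut at about 35% in these data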;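 note: loss of polarization as inhibitors block binding of rhodamine sulfonate ester activity probe; 0% = GSTO1 with DMSO and 100% = wells lacking GSTO1 enzyme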
GSTO1 ABPP inh: GSTO1 (human) inhibition by gel ABPP; shares compounds with GSTO1 inh; recombinant GSTO1, gel ABPP SE-Rh probe fluorescence; inhibition, % at 1 µM; 130 compounds, 30% hits;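 active = inhibition of the enzyme GSTO1 above about 75%, limit read from the data; inactive = inhibition below that limit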
The depositor's hits bear a star. A selection: hits, their analogues and other compounds. The true share with any hit is near 2.3%.

`O=C1/C(=N\S(=O)(=O)c2cccs2)C([n+]2ccc(CCCc3ccccc3)cc2)=C([O-])c2ccccc21` gave GSTO1 inh 79*, Fam108B inh 6, pPAFAH FP inh 19, PME-1 inh 3, PAD4 FP inh 1 and GSTO1 confirm 84*.
Nn1c(SCC(=O)Nc2cccnc2Cl)nnc1-c1ccccc1 was read as pPAFAH FP inh 1, PME-1 inh -6 and PAD4 FP inh -1.
`O=C(Cc1ccccc1)NCCn1ccc2ccccc21` gave GSTO1 inh -1, Fam108B inh 1, pPAFAH FP inh -2, PME-1 inh -1 and PAD4 FP inh 0.
For N#C/C(=C/c1cccc(O)c1)C(=O)NCc1ccc(Cl)cc1 the results were GSTO1 inh -1, Fam108B inh -2, pPAFAH FP inh 5, PME-1 inh 2 and PAD4 FP inh 0.
Screening COCc1[nH][nH]c(=O)c1/C=N/N1CCOCC1 returned GSTO1 inh 38*, Fam108B inh 4, pPAFAH FP inh 0, PME-1 inh 4, PAD4 FP inh -8 and GSTO1 confirm 6.
`C=CCNC(=S)N1CCC(C(=O)c2ccc(Cl)cc2)CC1` gave GSTO1 inh 1, Fam108B inh 1, pPAFAH FP inh 5, PME-1 inh -4 and PAD4 FP inh 0.
`Nc1ccc(Oc2ncccn2)cc1` gave GSTO1 inh 65*, Fam108B inh 8, pPAFAH FP inh 15, PME-1 inh 8, PAD4 FP inh 8 and GSTO1 confirm 9.
O=C(O)C1Cc2ccccc2CN1C(=O)COc1ccc(Br)cc1 (stereo unspecified) was read as GSTO1 inh -1, Fam108B inh 3, pPAFAH FP inh 5, PME-1 inh -7 and PAD4 FP inh -4.
Screening Cc1ccc(S(=O)(=O)N2CCC(=O)N(CCOCc3cccc(Cl)c3)CC2)cc1 returned GSTO1 inh -2, Fam108B inh -1, pPAFAH FP inh 21, PME-1 inh 10 and PAD4 FP inh 1.
`Cc1cc2nc(C)c3c(n2n1)CCC3` gave GSTO1 inh -2, Fam108B inh -2, pPAFAH FP inh -12, PME-1 inh -1 and PAD4 FP inh 2.
Clc1c2c(nc3ccccc13)CCC2 was read as GSTO1 inh 71*, Fam108B inh 1, pPAFAH FP inh -3, PME-1 inh -13, PAD4 FP inh 4 and GSTO1 confirm 6.
For CC1=NN(C(N)=S)C(=O)C1N=Nc1cccc(Cl)c1C (stereo unspecified) the results were GSTO1 inh 5, Fam108B inh 7, pPAFAH FP inh 12, PME-1 inh 3 and PAD4 FP inh -7.
For O=C(NCCCN1CCCC1=O)c1cccc(NS(=O)(=O)c2ccccc2)c1 the results were GSTO1 inh 4, Fam108B inh -2, pPAFAH FP inh 8, PME-1 inh -5 and PAD4 FP inh -2.
Screening CCN(CC(=O)NC(C)(C)C)C(=O)CCl returned GSTO1 inh 67*, Fam108B inh 3, pPAFAH FP inh -1, PME-1 inh -8, PAD4 FP inh -3, GSTO1 confirm 86* and GSTO1 ABPP inh 11.
`CC(C)n1ncc2c(C(=O)Nc3cccc(C#N)c3)cc(C3CC3)nc21` gave pPAFAH FP inh -3, PME-1 inh -16 and PAD4 FP inh -2.
For O=c1ccc2cc(S(=O)(=O)N3CCOCC3)ccc2o1 the results were GSTO1 inh 42*, Fam108B inh 0, pPAFAH FP inh 1, PME-1 inh 1, PAD4 FP inh 3 and GSTO1 confirm 1.
Screening CC1(OC(=O)c2cccs2)C(=O)C=C2C=C3CCCN3C=C2C1=O (stereo unspecified) returned GSTO1 inh 60*, Fam108B inh 14, pPAFAH FP inh 28*, PME-1 inh 0, PAD4 FP inh 15* and GSTO1 confirm 62*.
Screening COc1ccc(/C=C2/C(=O)N(Cc3ccccc3)N=C2C)cc1 returned GSTO1 inh 40*, Fam108B inh 0, pPAFAH FP inh 5, PME-1 inh 1, PAD4 FP inh 4 and GSTO1 confirm 7.
